# Source: PubChem BioAssay
# Sm TGR block: inhibitors of Schistosoma mansoni thioredoxin glutathione reductase; Q962Y6; purified TGR, DTNB reduction, TNB absorbance 405 nm; Potency, µM (highest dose often 114 µM), for inactives: top-dose activity change, negative = inhibition, usual class: inhibitors; 360,000 compounds, 3% hits; AID 485364; note: potency is the fitted concentration of half-maximal effect; nearly all actives have a fitted effect of over 60% in size
#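 TGR 20 nM + NADPH 100 uM (dispensed conc.), cpd preinc 15 min RT; start with NADPH (500 uM addition) then DTNB (15 mM addition). Kinetic TNB absorbance, 405 nm filter. Four-parameter Hill fit across titration.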
# TbPYK inhibitor: blocks Trypanosoma brucei pyruvate kinase. 410,000 compounds, 0.12% hits. Potency, µM (highest dose often 76.8 µM), inactives show at the highest dose activity, negative = inhibition, hits mostly inhibitors. TbPYK enzyme, Kinase-Glo Plus ATP luminescence, 45 min; note: potency is the fitted concentration of half-maximal effect; nearly all actives have a fitted effect of over 50% in size
#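 Assay buffer: 50 mM TEA pH 7.2, 100 mM KCl, 10 mM MgCl2, 0.05% BSA, 0.01% Tween-20. Pyruvate kinase from T. brucei plus substrate met compound, then ADP (130 uM final). Luminescence was read post 45 min RT.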
# RE007 growth inh: less growth of the S. pombe RE007 Vpr strain; Potency, µM (top dose mostly 92.2 µM), inactives show top-dose activity change, negative = less growth, most hits filed as inhibitors; S. pombe RE007 Vpr strain, BacTiter-Glo ATP luminescence, 24 h; 360,000 compounds, 0.21% hits; AID 651644; active = well fitted falling curve with a large enough effect; inconclusive = small, poorly fitted or top-dose-only effect; inactive = no such curve, though single readings can be large or run the other way; note: potency is the fitted concentration of half-maximal effect; nearly all actives have a fitted effect of over 50% in size
#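 Fission yeast strain RE007, carrying one chromosomally integrated HIV-1 vpr copy, was seeded at OD 0.01 in PMG+AL medium with 23 nL pinned compound. After 24 h at 30 °C and 99% humidity, viability was read by BacTiter-Glo luminescence.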
# HCMV inh: human cytomegalovirus inhibition; HFF cells, HCMV-luciferase reporter, 72 h; active compounds read low; activity change, negative = inhibition, % at 57.5 µM; 410,000 compounds, 4.5% hits; AID 1259415; in the data active = activity change below about -60%; inconclusive = no clear call, values can overlap the other calls; inactive = above about -39%
#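 Steps: HFFs plated, 16 h 37C; compounds added; HCMV-luciferase added to MOI 1 PFU/cell; 72 h 37C; OneGlo reagent, 5 min room temperature; luminescence read, normalized to controls.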
# FMDV antiviral: blocks foot and mouth disease virus | FMDV antiviral cell-based qHTS | Potency, µM (doses to about 57.9 µM), without a hit: top-dose activity change, negative = inhibition, actives largely listed as inhibitors | 410,000 compounds, 1.2% hits; calls by dose curve; tested in HEK293T cells; note: read-out not given here; potency is the fitted concentration of half-maximal effect; nearly all actives have a fitted effect of over 45% in size
# FBPA Giardia inh: Giardia lamblia aldolase inhibition; Potency, µM (highest dose often 59.6 µM), inactives show at the highest dose activity, negative = inhibition, most hits filed as inhibitors; AID 2451; 290,000 compounds, 0.71% hits; purified Giardia FBPA; A8B2U2; note: potency is the fitted concentration of half-maximal effect; nearly all actives have a fitted effect of over 55% in size
# Target sequence (A8B2U2 whole entry, looked up): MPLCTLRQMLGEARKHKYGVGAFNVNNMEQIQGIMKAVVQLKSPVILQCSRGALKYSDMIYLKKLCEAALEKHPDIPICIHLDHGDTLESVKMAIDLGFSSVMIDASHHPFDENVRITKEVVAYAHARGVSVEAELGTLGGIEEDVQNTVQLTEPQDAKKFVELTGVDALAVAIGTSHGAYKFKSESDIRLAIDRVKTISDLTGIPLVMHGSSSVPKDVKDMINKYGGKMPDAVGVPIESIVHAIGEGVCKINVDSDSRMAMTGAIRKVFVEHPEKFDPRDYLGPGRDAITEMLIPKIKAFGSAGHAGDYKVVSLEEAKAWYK
#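 40 nM FBPA preincubated 10 min at RT with compound (up to 57.5 uM final), then substrate plus GAPDH/TPI/NAD/arsenate coupling and diaphorase/resazurin added. Fluorescence read after 20 min at RT, 525/598 nm.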
# Starred values were filed as active, the others as inactive; ? = inconclusive; / = no result given; [ ] = another dose, or the depositor's remark. Rows were chosen to be rich in hits. Some 7.7% of all compounds tested hit in one or more screens of this group. Unless noted, calls come from the whole dose curve; as a rule, active = well fitted curve in the direction sought with a large enough effect; inconclusive = small, poorly fitted or top-dose-only effect, or another doubt; inactive = no such curve, though single readings can be large; an effect the other way counts as inactive or inconclusive. % is set by controls: 0 for no effect and ±100 for the full control effect.
SMILES,Sm TGR block,TbPYK inhibitor,RE007 growth inh,HCMV inh,FMDV antiviral,FBPA Giardia inh
COc1ccc(N2CCc3c(C)nc4c(OC)cc(OC)cc4c32)cc1,7.3%,0.3%,-7.9%,-107.8*,?,-14.9%
Cn1cccc1-c1nc2ccc(NC(=O)c3ccc([N+](=O)[O-])cc3)cc2[nH]1,-1.7%,6.5%,12.4%,25.8,-16.7%,0.2%
CN(C)CCC=C1c2ccccc2C(C)(C)c2ccccc21,/,-6.7%,/,/,/,/
C=CCN1C(=O)S/C(=C/c2ccc(Sc3nc4ccccc4[nH]3)o2)C1=O,-1.0%,-4.5%,-1.8%,-92.3*,28.2µM*,-15.4%
CN(C(=O)c1cccc(NC(=O)Cc2ccc(NC(=O)C3CCCN(C(=O)CCc4ccccc4)C3)cc2)c1)C1CCCC1 (stereo not given),/,0.2%,4.4%,-71.6*,?,/
CCC(Oc1ccc(F)cc1)C(=O)Nc1cc(-c2ccc(C)cc2)no1 (stereo not given),7.7%,-0.1%,/,31.9,-3.4%,/
CCC/C=C(\CCC)C(NS(C)(=O)=O)c1ccccc1 (stereo not given),/,/,/,/,/,3.7%
CCOC(=O)N1CCN(C(=O)CSCC(=O)N=c2sc3ccccc3n2C)CC1,15.8µM*,-17.6%,-8.9%,/,?,3.0%
Cn1c(=O)n(C)c2cc([N+](=O)[O-])c(N3CCN(C(=O)c4ccccc4Br)CC3)cc21,/,2.4%,-5.7%,?,15.8µM*,0.3%
Cc1ccc(S(=O)(=O)C=CS(=O)(=O)c2ccc(C)cc2)cc1,/,?,1.41µM*,?,?,/
COc1ccc([C@H]2CC(=O)C=C(c3cccc(CO)c3)C2)cc1OC,-5.7%,1.1%,-2.4%,17.1,?,/
COc1ccc(-n2c(=O)c(-c3cccs3)nc3cnc(N4CCNCC4)nc32)cc1,/,0.0%,/,/,1.3%,-6.5%
O=C(CCN1C(=O)/C(=C/c2ccccc2Cl)SC1=S)Nc1ccccn1,-1.2%,-2.8%,3.2%,4.3,-26.3%,/
CCN(CC)c1ccc(NC(=O)c2cnc3ccccn3c2=O)c(C)c1,-24.8%,-15.3%,-9.1%,-72.9*,-3.8%,-27.7%
COc1ccc(/C=N/NC(=O)c2[nH]c3ccc(Cl)cc3c2-c2ccccc2)c(C(=O)O)c1OC,-8.1%,-6.6%,-4.2%,-99.4*,2.7%,15.3%
Cc1cnc(C)c(-c2cc(F)cc3c2OC(CNC(=O)Cc2ccccc2C)C3)n1 (stereo not given),/,/,/,/,-7.5%,/
CCCCN=c1scc(-c2ccc3c(c2)NC(=O)CO3)n1N=C1CCCC1,?,0.5%,12.7%,-75.6*,25.1µM*,-14.5%
COc1ccccc1CCNC(=O)Cc1c(C)c2c(O)cc(C)cc2oc1=O,-1.5%,0.0%,/,-7.0,-6.7%,/
Cc1nn(Cc2ccccc2)c(C)c1N,0.4%,3.5%,9.5%,25.7,-23.3%,?
COc1cccc(NC(=O)CN2C(=O)CC(c3ccco3)Sc3ccccc32)c1 (stereo not given),-0.1%,-2.0%,/,-105.4*,-21.9%,/
CCN(C(=O)CSc1nnc(-c2cc3occc3n2C)n1-c1ccccc1C)c1ccccc1,-5.8%,5.8%,/,14.0,5.1%,/
CCc1ccc(C2c3c(n[nH]c3C)C(=O)N2c2ccc(C)cc2)cc1 (stereo not given),-6.6%,-5.9%,/,32.3,25.2%,/
O=C(O)c1cc(N(Cc2ccccc2O)Cc2cc(O)ccc2O)ccc1O,/,/,/,/,-21.5%,-28.5%
O=C1CSC(=S)N1/N=C/c1ccc(O)c(O)c1O,?,?,-16.2%,/,-16.8%,7.92µM*
Cc1cccc(-n2c(-c3ccco3)nc3c(cnn3-c3ccc(F)cc3)c2=O)c1,3.2%,-1.0%,/,-65.4*,0.0%,/
SMILES,Sm TGR block,TbPYK inhibitor,RE007 growth inh,HCMV inh,FMDV antiviral,FBPA Giardia inh
Cc1c(N=C2N=C(NC(=O)c3ccc(F)cc3)c3ccccc32)c(=O)n(-c2ccccc2)n1C,17.2%,-4.4%,-15.6%,67.8,28.2µM*,6.0%
CCOC(=O)c1[nH]c(C)c(C(=O)NC(CC)Cc2ccccc2)c1C (stereo not given),3.8%,-6.0%,/,-8.6,-11.8%,/
COc1ccccc1C(=O)Nc1ccc(-c2cc(C(F)(F)F)nn2-c2ccccc2)cc1,-9.2%,3.7%,/,-60.9*,?,/
COc1ccc(CCNC(=O)C(=O)NCC(c2cccs2)S(=O)(=O)c2ccccc2)cc1 (stereo not given),-15.2%,0.8%,/,-24.4,28.2µM*,/
CC(NC(=O)C1CCOCC1)c1nnc2n1CCN(Cc1cc3c(cc1Cl)OCO3)CC2 (stereo not given),/,/,/,/,-11.9%,/
CC(C)(C)c1ccc(-n2ncc3c2CCCC3NC(=O)CCN2CCCCC2=O)cc1 (stereo not given),-0.2%,1.4%,-8.9%,-63.8*,?,/
Cc1ccc2[nH]c3c(c2c1)CN(C(=O)CC1(c2ccccc2)CC(=O)N(Cc2cccnc2)C1=O)CC3 (stereo not given),/,/,/,/,-4.8%,/
ClCc1nnc(-c2ccccc2)o1,50.1µM*,3.8%,2.7%,-37.6,?,-7.4%
CN(C(=O)c1ccc(NC(=O)Cc2ccc(NC(=O)C3CCCN(C(=O)CCc4ccccc4)C3)cc2)cc1)C1CC1 (stereo not given),-9.1%,1.3%,21.1%,-86.4*,?,/
CCc1ccc(NC(=O)C(=O)NCC(c2ccc3c(c2)OCO3)N2CCOCC2)cc1 (stereo not given),2.7%,2.1%,/,-27.8,-0.8%,/
CCCCOc1ccc(C(=O)NNC(=O)C2C3CCC(C3)C2C(=O)O)cc1 (stereo not given),-1.8%,1.5%,13.6%,-3.7,7.0%,/
CCCNc1nc2c(c(=O)n(C)c(=O)n2C)n1CCCc1ccccc1,-0.2%,-1.6%,-4.0%,-7.8,?,3.6%
CC1(C)Cc2c(C#N)c(N3CCN(C(=O)c4ccco4)CC3)nc(Cc3ccccc3)c2CO1,0.0%,1.0%,5.8%,-36.2,39.8µM*,-2.0%
Clc1ccc(CSc2nnc(-c3cccnc3)n2Cc2ccco2)c(Cl)c1,14.1µM*,-14.8%,15.9%,?,-18.8%,8.8%
CC1(Cc2ccccc2OC(F)(F)F)C(=O)Nc2ccc(-c3ccsc3)cc21 (stereo not given),/,3.9%,14.3%,-75.5*,0.0%,/
O=C(Oc1c(-c2ccccc2)c(=O)n2c3c(cccc13)CC2)c1ccccc1,10.7%,3.5%,3.9%,16.5,-16.8%,-4.7%
Cc1cccc(NC(=O)Nc2nnc(N(C)Cc3ccccc3)s2)c1,-7.4%,4.6%,/,-7.9,-13.9%,/
CCN(c1ccccc1)S(=O)(=O)c1nnc(NC(=O)COc2cccc(C)c2)s1,25.8%,2.9%,/,21.9,11.2%,/
Cc1ccc(S(=O)(=O)NC(CC(C)C)C(=O)NCC(c2ccco2)N2CCCCC2)cc1 (stereo not given),-18.9%,6.5%,-12.9%,/,10µM*,/
O=C(c1cc(N2C(=O)C3C4CCC(C4)C3C2=O)ccc1Cl)N1CCN(c2ccc(F)cc2)CC1 (stereo not given),-7.1%,-3.3%,31.0%,20.7,31.6µM*,6.3%
COc1cccc(/C=C/C(=O)c2c(O)cc(C)oc2=O)c1O,-32.4%,-4.8%,-27.9%,-97.1*,20µM*,-18.9%
